Several values for one entry are separate records, joined by “and”; a condition that tells them apart may be missing. Identical values can stand only once. The panel holds about 83,000 compounds, 20% with a hit somewhere; the sample as a whole holds those more often.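 Negative percent growth values reflect cell death: -40 means 40% of the cells present at the start died, and -100 means all died.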 Activity calls are given as the source filed them. Rule for the calls: active = growth percent below 10; inactive = the rest.
What was measured:
Test in all cases: NCI-60 one-dose screen, 48 h (100 = growth as untreated, 0 = no growth, -100 = all killed)
[1] = test system: OVCAR-8 ovarian
[2] = test system: SR leukemia; conditions: 10 µM unless noted
[3] = test system: RPMI-8226 leukemia; conditions: 10 µM unless noted
[4] = test system: OVCAR-5 ovarian; conditions: 10 µM unless noted
[5] = test system: OVCAR-4 ovarian; conditions: 10 µM unless noted
[6] = test system: SK-OV-3 ovarian; conditions: 10 µM unless noted
[7] = test system: IGROV1 ovarian; conditions: 10 µM unless noted
[8] = test system: OVCAR-3 ovarian; conditions: 10 µM unless noted
[9] = test system: HS 578T breast; conditions: 10 µM unless noted
[10] = test system: NCI/ADR-RES ovarian; conditions: 10 µM unless noted

Measured: growth

CN(C)C(=O)c1ccc(SC(=S)NCc2ccccc2)cc1
inactive: [1]; 10 µM 106%
active: [1]; 100 µM -6.08%

O=C(Nc1cccc(Br)c1)Oc1cccc2cccnc12
inactive: [1]; 10 µM 102% | [1]; 100 µM 11%

Cc1ccnc2c1ccc1c(C)ccnc12
inactive: [3] 17.4% | [1]; 10 µM unless noted 12.1% | [4] 48.8% | [5] 24.1% | [7] 23.8% | [8] 24.9% | [9] 52.6%
active: [2] 4.34% | [6] 3.59% | [10] 1.41%

CCC(CCCN(CC)CCc1ccccc1)OC(=O)c1cc(OC)c(OC)c(OC)c1 (stereo not given)
inactive: [2] 78.7% | [3] 85% | [1]; 10 µM unless noted 92.2% | [4] 84.8% | [5] 82.6% | [6] 83.5% | [7] 78.1% | [8] 92.2% | [9] 81.3% | [10] 83.3%

O=C1c2cccnc2-c2nccc3c2c1nc1cc(Br)ccc13
active: [3] -49.7% and -22.2% | [1]; 10 µM unless noted -41.9% | [5] -54.2% and -85.3% | [6] -10.1% and -96% | [7] -77.6% and -77.5% | [8] -83.1% and -95.4% | [9] -74% and -32.9% | [10] -50.7% and -38.1%
32.3% (inactive) and -53% (active): [4]
-38.2% (active) and 17.6% (inactive): [2]

COc1ccccc1OC(=O)Oc1ccccc1OC
inactive: [2] 103% and 101% | [3] 105% and 72.9% | [1]; 10 µM unless noted 103% and 112% | [4] 117% and 97.6% | [5] 114% and 99% | [6] 112% | [7] 105% and 97.2% | [8] 119% and 96.3% | [9] 92.4% and 102% | [10] 114% and 95.8%

Cc1ccc(N=C=C(c2ccccc2)c2ccccc2)cc1
inactive: [2] 22.9% | [3] 16.6% | [1]; 10 µM unless noted 70% | [4] 113% | [5] 103% | [6] 112% | [7] 57.2% | [8] 118% | [9] 91.1% | [10] 81.2%

CN(C)c1ccc(/C=N/N=C(\C#N)[S][Sn]([Cl])([c]2ccccc2)[c]2ccccc2)cc1
active: [2] 5.61% | [3] -13.8% | [8] -80.1%
inactive: [1]; 10 µM unless noted 60.6% | [4] 13.1% | [5] 28.1% | [6] 99.7% | [7] 43% | [9] 61.7% | [10] 66.9%

CCC1OC(OC)C=CC1=O (stereo not given)
inactive: [2] 81.5% | [3] 110% | [1]; 10 µM unless noted 117% | [4] 123% | [5] 103% | [6] 102% | [7] 137% | [8] 95.4% | [9] 96.9% | [10] 111%

CC(=O)C(=Cc1ccc(C=C(C(C)=O)C(C)=O)cc1)C(C)=O
inactive: [4] 27.1% | [5] 30.4% | [6] 93.9% | [7] 48.6% | [9] 64.7%
active: [2] 6.26% | [3] 2.05% | [1]; 10 µM unless noted 2.83% | [8] -16.2% | [10] 7.49%

CC(=O)Nc1cccc2cc(O)ccc12
inactive: [2] 108% and 107% and 99.6% | [3] 120% and 112% and 106% | [1]; 10 µM unless noted 106% and 100% and 94.3% | [4] 94.7% and 93.2% and 113% | [5] 119% and 109% and 98.8% | [6] 111% and 115% and 99.8% | [7] 97.2% and 123% | [8] 111% and 105% and 108% | [9] 132% and 101% and 98.5% | [10] 104% and 113% and 110%

CCCCCC(CCCCC)C(=O)O
inactive: [2] 99.7% | [3] 97.3% | [1]; 10 µM unless noted 113% | [4] 110% | [5] 106% | [6] 98.4% | [7] 96.3% | [8] 118% | [9] 104% | [10] 117%

O=C(/C=C\c1cc(Br)ccc1O)/C=C/c1cc(Br)ccc1O
inactive: [5] 15.2% | [6] 18.9%
active: [2] 1.17% | [3] 0.234% | [1]; 10 µM unless noted 3.86% | [4] -22.2% | [7] -16.9% | [8] -81.5% | [10] 7.59%

OC(CNc1ccnc2cc(Cl)ccc12)CNc1ccnc2cc(Cl)ccc12
inactive: [3] 92.6% | [1]; 10 µM unless noted 52.5% | [4] 79.5% | [5] 48% | [6] 113% | [7] 87.6% | [8] 43.6% | [9] 89% | [10] 106%
active: [2] 2.51%

CC1=CC(O)C2CC1C2(C)C (stereo not given)
inactive: [2] 101% and 97.3% | [3] 111% and 107% | [1]; 10 µM unless noted 105% and 104% | [4] 104% and 110% | [5] 99.7% and 108% | [6] 94.3% and 104% | [7] 101% and 99.3% | [8] 110% and 113% | [9] 97.5% and 106% | [10] 108% and 109%

CCC(CC)COC(=O)c1ccc(O)c(O)c1
inactive: [2] 18.6% | [3] 35.1% | [1]; 10 µM unless noted 59.9% | [4] 91.3% | [5] 77.2% | [6] 67% | [7] 37.5% | [8] 78.1% | [9] 86.8% | [10] 57.8%

CC(C)(C)c1ccc(O)c(C2CCCCC2)c1
inactive: [2] 84.9% | [3] 83% | [1]; 10 µM unless noted 96.3% | [4] 101% | [5] 101% | [6] 109% | [7] 137% | [8] 110% | [10] 117%

Cc1ccc2c(ccc3c[n+]4c5ccccc5ccc4n32)c1
active: [2] -12.5% | [1]; 10 µM unless noted 3.22% | [5] -35.4% | [6] 0.442% | [8] -43.2%
inactive: [3] 31.7% | [4] 47.6% | [7] 27% | [10] 70.3%

CCCCCCCCCCCCCCNCc1ccccc1
inactive: [2] 11.8% | [3] 34.5% | [1]; 10 µM unless noted 87% | [4] 105% | [5] 80.3% | [6] 97.8% | [7] 97.7% | [8] 91.4% | [9] 95% | [10] 79.6%

CC(=Nc1ccc(N(C)C)cc1)c1ccccc1
active: [3] 7.42%
inactive: [2] 32.6% | [1]; 10 µM unless noted 25.7% | [4] 106% | [5] 69.9% | [6] 73% | [7] 58.8% | [8] 25.3% | [9] 74.2% | [10] 74.7%

Cc1cc(C(C)(CC(C)C)c2ccc(O)c(C)c2)ccc1O
inactive: [2] 94.6% | [3] 86.3% | [1]; 10 µM unless noted 91.2% | [4] 113% | [5] 94.8% | [6] 97% | [7] 103% | [8] 106% | [9] 129% | [10] 105%

O=C(Nc1ccc(F)cc1)ON=C1CCCCC1
inactive: [2] 84.9% [100 µM] | [3] 93.9% [100 µM] | [1]; 10 µM unless noted 106% [100 µM] | [4] 97.9% [100 µM] | [5] 99.1% [100 µM] | [6] 129% [100 µM] | [7] 102% [100 µM] | [8] 108% [100 µM] | [9] 99% [100 µM] | [10] 105% [100 µM]

NC1=CC(=O)c2ccccc2C1=O
inactive: [2] 81.3% | [3] 81.7% | [1]; 10 µM unless noted 85.3% | [4] 110% | [5] 87.7% | [6] 92.3% | [7] 90.8% | [8] 82.6% | [10] 88.6%

CN=C(N)N/N=C(\C)c1ccc2c(c1)Cc1cc(/C(C)=N/NC(N)=NC)ccc1-2
inactive: [7] 26.5% | [10] 64.8%
active: [2] -23.3% | [3] -1.58% | [1]; 10 µM unless noted -53.5% | [4] -44.4% | [5] -69.1% | [6] -80.8% | [8] -59.6% | [9] -8.27%

N[C@H](C(=O)O)[C@@H]1CC(Cl)=NO1
inactive: [2] 21.2% [20 µM] | [3] 28.9% [20 µM] | [1]; 10 µM unless noted 30.3% [20 µM] | [4] 28.4% [20 µM] | [5] 48.1% [20 µM] | [6] 34.1% [20 µM] | [7] 10.8% [20 µM] | [8] 32.4% [20 µM] | [9] 27.2% [20 µM] | [10] 28.4% [20 µM]

O=C(Nc1ccccc1)c1cc(Cl)ccc1O
inactive: [2] 48.7% | [3] 19.9% | [1]; 10 µM unless noted 44.9% | [4] 94.1% | [5] 41.3% | [6] 73.6% | [7] 58.9% | [8] 37.4% | [9] 29% | [10] 74.6%

From PubChem BioAssay (NCI)
